Assay outcomes deposited in PubChem BioAssay by National Center for Advancing Translational Sciences (NCATS).
LDHA inh = qHTS assay for inhibitors of human lactate dehydrogenase; L-lactate dehydrogenase A chain (Homo sapiens), P00338; purified LDHA, NADH/diaphorase-resazurin fluorescence; stronger effect = lower value; activity change, % (values are at about 110 or 230 µM); hit rate 0.15% among 480,000; in the data active means activity change below about -30%; inconclusive means mostly about -25% to -30%
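Resorufin fluorescence (ex540/em590), read at 0 and 20 min after diaphorase/resazurin addition, reports the NADH left after a 5 min room-temperature reaction of 2 nM human LDH5 with 0.06 mM NADH and 0.2 mM pyruvate.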
A549 tox = Nrf2 qHTS screen for inhibitors: counterscreen for cytotoxicity | A549 ARE-Fluc cells, CellTiter-Fluor viability, 18-24 h | Potency, µM (titrated, usually from 46 µM), usual class: inhibitors | hit rate 0.16% among 390,000
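A549 ARE-Fluc cells in 5% FBS OPTI-MEM, 5000 cells/well, rested 2 h then exposed to compounds in concentration-response for 18-24 h at 37 °C. Viability by CellTiter-Fluor fluorescence (Ex 405/Em 525) after 30 min; luciferase luminescence (BugLite, 15 min, RT) read afterwards.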
Nrf2 activator = qHTS of Nrf2 Activators | hit rate 0.31% among 410,000 | AID 624171, 2012 | Potency, µM (top dose mostly 46.1 µM), actives largely listed as activators | AREc32 ARE-luciferase reporter (MCF7-derived line), luminescence, 24 h; further: nearly all actives have a fitted effect of over 65% in size
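Luminescent ARE reporter assay in AREc32_Fluc cells: overnight plating at 37 deg C, 24 hr compound incubation, Steady-Glo added, 30 min RT before reading.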
IDH1 R132H inh = qHTS for Inhibitors of mutant isocitrate dehydrogenase 1 (IDH1): qHTS; IDH1-R132H enzyme, NADPH consumption, diaphorase/resazurin fluorescence; hit rate 0.093% among 390,000; Potency, µM (top dose mostly 76.6 µM), most hits filed as inhibitors; Isocitrate dehydrogenase [NADP] cytoplasmic (Homo sapiens), O75874; further: nearly all actives have a fitted effect of over 65% in size
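IDH1-R132H (0.5 ug/mL dispensed) in pH 7.5 Tris buffer was preincubated 30 min with compound, then given a substrate mix of 0.016 mM NADPH and 2 mM alpha-KG for 80 min at room temperature; remaining NADPH was read by diaphorase/resazurin fluorescence.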
Nrf2 inh = Nrf2 qHTS screen for inhibitors. A549 ARE-Fluc reporter, luciferase luminescence, 18-24 h. Potency, µM (series often up to 46 µM), usual class: inhibitors. hit rate 2.1% among 360,000. AID 504444, 2011; further: nearly all actives have a fitted effect of over 60% in size
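Reporter: ARE-Fluc in A549. Exposure: 18-24 h, 37 °C, 5% CO2, 5% FBS OPTI-MEM. Readouts: fluorescent cytotoxicity (CellTiter-Fluor), then luminescent Nrf2 signal after BugLite.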
ALOX12 inh = Primary qHTS assay for inhibitors of human arachidonate 12S-lipoxygenase (ALOX12): Round 2. purified 12hLO, xylenol orange hydroperoxide absorbance. Potency, µM (titrated, usually from 108 µM), hits mostly inhibitors. hit rate 1.1% among 580,000
Target sequence (P18054 whole entry, looked up): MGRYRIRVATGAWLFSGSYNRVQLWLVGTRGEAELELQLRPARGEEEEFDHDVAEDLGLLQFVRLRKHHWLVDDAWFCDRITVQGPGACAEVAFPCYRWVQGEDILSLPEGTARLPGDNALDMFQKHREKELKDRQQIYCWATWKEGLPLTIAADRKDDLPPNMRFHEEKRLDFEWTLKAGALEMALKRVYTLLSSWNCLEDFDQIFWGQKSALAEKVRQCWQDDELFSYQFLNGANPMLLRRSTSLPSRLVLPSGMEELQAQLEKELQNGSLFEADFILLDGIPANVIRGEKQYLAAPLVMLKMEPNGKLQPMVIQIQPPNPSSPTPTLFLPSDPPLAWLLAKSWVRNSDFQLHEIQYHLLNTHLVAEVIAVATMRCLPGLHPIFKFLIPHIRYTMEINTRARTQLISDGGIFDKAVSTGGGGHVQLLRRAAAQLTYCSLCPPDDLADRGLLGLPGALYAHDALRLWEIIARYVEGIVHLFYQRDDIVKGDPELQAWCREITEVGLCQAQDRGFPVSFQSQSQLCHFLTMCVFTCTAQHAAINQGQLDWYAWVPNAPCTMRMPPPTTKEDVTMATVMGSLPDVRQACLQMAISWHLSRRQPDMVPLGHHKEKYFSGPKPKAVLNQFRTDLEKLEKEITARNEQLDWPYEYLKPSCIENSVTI
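Purified human 12hLO at 150 nM in 25 mM Hepes, 0.01% Triton X-100, pH 7.0, preincubated 15 min at room temperature with compound. Reaction started with 40 uM arachidonic acid, 30 min at room temperature. Hydroperoxide measured by Fe-xylenol orange, 573/405 nm absorbance ratio.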
Large screens that a line does not name were inactive. The list is not random: actives were taken first. Their share in the collection is about 2.7%. Unless noted, the call rests on the fitted dose curve; in most records, active means well fitted curve in the direction sought with a large enough effect; inconclusive means small, poorly fitted or top-dose-only effect, or another doubt; inactive means no such curve, though single readings can be large; an effect the other way counts as inactive or inconclusive.

CCCCN(CCCC)S(=O)(=O)c1ccc2oc(C(=O)NCc3ccc(C)cc3)c(C)c2c1	none (no result: Nrf2 inh)
CN1CC(=O)N(C2CCNCC2)Cc2c1ncnc2N(C)Cc1ccc(F)cc1	ALOX12 inh 8.9µM (no result: LDHA inh, A549 tox, Nrf2 activator, IDH1 R132H inh, Nrf2 inh)
COc1ccc(OC)c(S(=O)(=O)N2CCN(c3cccc(C)c3C)CC2)c1	none (no result: A549 tox, Nrf2 activator, IDH1 R132H inh, Nrf2 inh)
Cn1cc([C@@H]2C[C@H]3CN(Cc4cccc(Cl)c4)C(=O)[C@]34CCCN24)c(-c2ccccc2)n1	A549 tox inconclusive, Nrf2 inh 21µM
C/C(=C\C(=O)c1ccc(F)cc1)NCc1ccc2c(c1)OCO2	Nrf2 inh inconclusive, ALOX12 inh 40µM
Cc1ccc(-c2cc(C(=O)Nc3ccccc3C)c3ccccc3n2)o1	ALOX12 inh 5.01µM
COc1cccc(NC(=O)c2cc(-c3ccc(C)o3)nc3ccccc23)c1	none
COc1ccc2nc(C)cc(SCC(=O)N/N=C/c3cccc4ccccc34)c2c1	A549 tox 23.1µM, Nrf2 inh 16.4µM
CC(/C=N/NC(=O)CSc1nc2ccccc2n1C)=C\c1ccco1	Nrf2 activator 12.6µM
O=C(COC(=O)c1cc(S(=O)(=O)N2CCCC2)ccc1O)Nc1ccc(SC(F)F)cc1	none
COC(=O)[C@H]1CN(C(=O)c2ccccc2)C(=O)N1	none
COCCSc1ccccc1C(=O)Nc1nccs1	ALOX12 inh 14µM
COc1ccc(C2C3=C(CCCC3=O)Nc3cc(OC)cc(OC)c32)cc1 (stereo not given)	ALOX12 inh inconclusive (no result: A549 tox, Nrf2 activator, IDH1 R132H inh, Nrf2 inh)
O=C(Nc1ccccc1)Nc1ccccn1	Nrf2 activator inconclusive (no result: Nrf2 inh)
Cc1ccc(CN2CCSCC2)cc1	none
COc1ccc(NS(=O)(=O)c2ccc(C(=O)N3CCN(Cc4ccccc4)CC3)cc2)cc1	Nrf2 inh 20.6µM
CCN1CCN(CCOc2cccc(Cl)c2Cl)CC1	LDHA inh -36, ALOX12 inh inconclusive
C#CCOCCOCCOCCNc1nc(N2CCN(C(=O)[C@H]([C@@H](C)CC)n3cc(CCCN=C(N)N)nn3)CC2)nc(N2CCN(C(=O)[C@H]([C@@H](C)CC)n3cc(CCC(=O)O)nn3)CC2)n1	ALOX12 inh 10µM
Cc1ccc(-c2nc(CC(=O)NCCc3ccccc3F)cs2)o1	LDHA inh -33 (no result: A549 tox, Nrf2 activator, IDH1 R132H inh, Nrf2 inh)
COc1c(Br)cc(Br)cc1/C=N/NC(=O)c1ccncc1	none
Cc1ccc(S(=O)(=O)N2CCN(Cc3cc(=O)oc4cc(O)c(Cl)cc34)CC2)cc1	ALOX12 inh 45µM (no result: A549 tox, Nrf2 activator, IDH1 R132H inh, Nrf2 inh)
CCOC(=O)c1sc(Nc2cccc(C)c2)nc1C(F)(F)F	ALOX12 inh inconclusive (no result: A549 tox, Nrf2 activator, IDH1 R132H inh, Nrf2 inh)
CCOC(=O)c1sc(N2C(=O)C(O)=C(C(=O)c3ccco3)C2c2ccc(C)o2)nc1C (stereo not given)	Nrf2 inh inconclusive, ALOX12 inh inconclusive
COC(=O)c1sccc1NC(=O)c1ccccc1C(=O)O	none
COc1ccc(C(CCNCc2ccc(N(C)C)cc2)c2ccccc2)cc1 (stereo not given)	ALOX12 inh inconclusive
CC(=O)Nc1ccc(NC(=O)COC(=O)c2cc([N+](=O)[O-])ccc2N2CCOCC2)cc1	none
Cn1c(NCc2ccco2)nc2c1c(=O)n(Cc1ccc(Cl)cc1Cl)c(=O)n2C	Nrf2 inh 18µM
CC[C@]12c3[nH]c4cc(-c5ccco5)ccc4c3CCN1C(=O)[C@@H](CC(=O)NC/C=C(\C)CCC=C(C)C)C[C@@H]2C(=O)N1CCN(C(=O)c2ccco2)CC1	Nrf2 inh inconclusive (no result: ALOX12 inh)
CCOc1ccc(C2C(C(=O)c3ccc(C)o3)=C(O)C(=O)N2c2cc(C)on2)cc1OC (stereo not given)	ALOX12 inh 25µM
CC(C)N(Cc1nccn1C)C(=O)c1cc(COc2cccc(C(F)(F)F)c2)on1	none
O=CNN(C=O)c1ccccc1	none (no result: A549 tox, Nrf2 activator, IDH1 R132H inh, Nrf2 inh)
